Data taken from ChEMBL document CHEMBL3988442, “University of Dundee, Small-Polar-MMV Screening Library” (2021).
For some of these results: Measured potencies and affinities stand elsewhere.

Tests used:
Parameters in all cases: scale not given: direction of the effect not stated beside the values
[1] = target: Protein translocase subunit SecA (Escherichia coli (strain K12)) (UniProt P10408); experiment: Assay to Identify E. coli SecA ATPase Inhibitors; type: functional; settings: 30 µM
[2] = target: T1, Ubiquitin-activating enzyme e1, putative (Leishmania donovani (strain BPK282A1)) (UniProt E9BSI1); experiment: Leishmania donovani Ubiquitin Activating Enzyme (LdE1); type: functional; settings: 30 µM
T1 sequence (whole entry): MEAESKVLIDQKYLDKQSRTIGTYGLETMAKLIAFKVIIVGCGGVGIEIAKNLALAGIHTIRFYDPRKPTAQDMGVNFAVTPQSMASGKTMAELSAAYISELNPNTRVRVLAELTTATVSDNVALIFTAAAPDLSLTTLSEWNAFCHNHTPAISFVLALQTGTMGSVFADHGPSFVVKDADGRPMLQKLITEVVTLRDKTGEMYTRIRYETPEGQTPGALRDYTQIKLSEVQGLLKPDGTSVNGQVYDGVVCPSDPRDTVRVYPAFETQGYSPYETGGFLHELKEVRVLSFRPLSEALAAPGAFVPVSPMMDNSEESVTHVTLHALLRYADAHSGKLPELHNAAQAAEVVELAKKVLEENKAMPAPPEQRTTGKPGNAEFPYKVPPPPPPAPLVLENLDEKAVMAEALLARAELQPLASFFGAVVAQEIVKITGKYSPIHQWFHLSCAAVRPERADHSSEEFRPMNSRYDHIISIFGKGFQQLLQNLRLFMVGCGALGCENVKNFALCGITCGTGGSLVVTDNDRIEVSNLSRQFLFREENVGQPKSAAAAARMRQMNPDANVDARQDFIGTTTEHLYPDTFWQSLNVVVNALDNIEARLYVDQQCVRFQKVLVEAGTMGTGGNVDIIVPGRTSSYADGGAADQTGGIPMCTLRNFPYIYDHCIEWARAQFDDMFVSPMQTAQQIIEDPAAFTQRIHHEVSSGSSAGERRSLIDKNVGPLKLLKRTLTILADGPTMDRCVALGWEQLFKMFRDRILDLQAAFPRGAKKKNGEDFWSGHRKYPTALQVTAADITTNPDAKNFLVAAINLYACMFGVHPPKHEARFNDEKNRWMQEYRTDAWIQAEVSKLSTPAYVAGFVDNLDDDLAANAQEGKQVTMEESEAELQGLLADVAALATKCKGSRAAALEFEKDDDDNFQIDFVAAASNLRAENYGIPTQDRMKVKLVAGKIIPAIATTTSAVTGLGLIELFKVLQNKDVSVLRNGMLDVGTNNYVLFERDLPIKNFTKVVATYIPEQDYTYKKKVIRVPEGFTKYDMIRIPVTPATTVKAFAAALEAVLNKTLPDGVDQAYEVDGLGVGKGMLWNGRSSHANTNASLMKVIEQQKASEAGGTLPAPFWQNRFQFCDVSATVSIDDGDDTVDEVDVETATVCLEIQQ

[3] = target: AMP-activated protein kinase, AMPK (Homo sapiens) (UniProt P54646+O43741+P54619+Q9UGJ0+Q9Y478+Q13131+Q9UGI9); experiment: AMP-dependent Kinase enzyme assay. An in vitro enzyme assay that detects ADP turnover that is directly proportional to AMPK activity. This uses naive AMPK that is activated during the assay with MK-8722; type: functional; settings: 30 µM
[4] = target: Sialic acid-binding Ig-like lectin 9 (Homo sapiens) (UniProt Q9Y336); experiment: Hs-Siglec9 ALPHAscreen SOP 20170721; settings: 10 µM
Chain of Sialic acid-binding Ig-like lectin 9 (Homo sapiens) (Q9Y336 whole entry): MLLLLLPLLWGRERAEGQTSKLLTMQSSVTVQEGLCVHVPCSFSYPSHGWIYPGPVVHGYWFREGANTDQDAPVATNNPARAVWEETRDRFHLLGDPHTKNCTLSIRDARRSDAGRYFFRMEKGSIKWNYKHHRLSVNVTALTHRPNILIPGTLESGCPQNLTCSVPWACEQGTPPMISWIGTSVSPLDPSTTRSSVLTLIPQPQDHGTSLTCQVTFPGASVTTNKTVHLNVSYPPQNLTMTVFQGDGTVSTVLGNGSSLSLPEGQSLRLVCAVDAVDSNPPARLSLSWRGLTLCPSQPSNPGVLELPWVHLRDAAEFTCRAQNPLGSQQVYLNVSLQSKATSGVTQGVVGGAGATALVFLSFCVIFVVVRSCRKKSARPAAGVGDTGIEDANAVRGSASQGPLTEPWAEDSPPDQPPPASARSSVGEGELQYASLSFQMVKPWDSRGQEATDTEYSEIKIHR

[5] = system: Trypanosoma cruzi; experiment: Trypanosoma cruzi phosphomannomutase and mannose-1-phosphate guanylyltransferase assay; type: functional; settings: 10 µM
[6] = target: T2, Arginase-2, mitochondrial (Homo sapiens) (UniProt P78540); experiment: in vitro enzyme assay to detect the production of urea directly proportional to the activity of Arginase II; type: functional; settings: 33.3 µM; further: in the data most compounds retested in dose-response had high values
T2 sequence (whole entry): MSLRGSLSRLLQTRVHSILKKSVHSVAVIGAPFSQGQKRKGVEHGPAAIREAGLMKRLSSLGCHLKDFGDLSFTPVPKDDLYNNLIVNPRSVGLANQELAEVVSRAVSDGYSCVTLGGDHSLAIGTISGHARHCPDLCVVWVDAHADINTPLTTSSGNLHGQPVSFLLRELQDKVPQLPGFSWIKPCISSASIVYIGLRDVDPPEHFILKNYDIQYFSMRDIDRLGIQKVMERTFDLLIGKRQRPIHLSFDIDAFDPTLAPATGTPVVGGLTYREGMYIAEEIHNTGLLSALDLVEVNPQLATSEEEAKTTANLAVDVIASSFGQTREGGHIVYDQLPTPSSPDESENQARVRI

[7] = target: T3, Proteasome subunit beta (Trypanosoma cruzi) (UniProt O96673); experiment: Trypanosoma cruzi proteasome chymotrypsin-like activity (TcProtChymo) assay.; further: in the data most compounds retested in dose-response had high values; type: functional; settings: 9.37 µM
T3 sequence (whole entry): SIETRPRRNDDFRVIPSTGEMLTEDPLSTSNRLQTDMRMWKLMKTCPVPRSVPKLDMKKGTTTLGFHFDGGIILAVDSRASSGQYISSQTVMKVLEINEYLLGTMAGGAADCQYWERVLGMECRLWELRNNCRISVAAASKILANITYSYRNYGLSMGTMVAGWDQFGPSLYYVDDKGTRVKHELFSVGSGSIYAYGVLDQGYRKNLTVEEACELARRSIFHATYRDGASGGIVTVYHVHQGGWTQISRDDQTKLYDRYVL

[8] = species: Homo sapiens; experiment: To identify inhibition of the IFN signalling (Jak-Stat) pathway via expression of an eGFP reporter gene under the control of an IFN-stimulated response element (ISRE) containing MxA promoter.; type: functional; settings: 30 µM
[9] = target: T4, Tyrosyl-tRNA synthetase, putative (Trypanosoma cruzi (strain CL Brener)) (UniProt Q4DSP6); experiment: Trypanosoma cruzi tyrosyl tRNA synthetase (TcYRS) _High Tyrosine SOP; type: functional; settings: 30 µM; further: in the data most compounds retested in dose-response had high values
T4 sequence (whole entry): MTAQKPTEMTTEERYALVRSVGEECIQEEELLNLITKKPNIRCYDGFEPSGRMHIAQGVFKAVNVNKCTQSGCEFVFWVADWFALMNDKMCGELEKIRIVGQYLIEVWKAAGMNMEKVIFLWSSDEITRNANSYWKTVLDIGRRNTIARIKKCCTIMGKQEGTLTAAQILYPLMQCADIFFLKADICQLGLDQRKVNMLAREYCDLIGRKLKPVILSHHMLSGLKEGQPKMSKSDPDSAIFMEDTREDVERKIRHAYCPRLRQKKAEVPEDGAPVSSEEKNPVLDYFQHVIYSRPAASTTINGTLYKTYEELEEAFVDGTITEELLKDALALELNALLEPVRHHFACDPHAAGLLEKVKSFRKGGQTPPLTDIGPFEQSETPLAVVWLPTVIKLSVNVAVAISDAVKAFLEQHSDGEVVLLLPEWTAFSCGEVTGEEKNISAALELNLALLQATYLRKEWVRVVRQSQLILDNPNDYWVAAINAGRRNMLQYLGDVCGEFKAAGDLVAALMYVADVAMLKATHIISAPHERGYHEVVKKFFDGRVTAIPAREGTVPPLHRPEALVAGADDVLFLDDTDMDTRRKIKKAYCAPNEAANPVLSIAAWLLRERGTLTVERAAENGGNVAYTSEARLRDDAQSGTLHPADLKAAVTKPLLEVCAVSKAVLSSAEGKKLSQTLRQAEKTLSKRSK

[10] = target: T4, Tyrosyl-tRNA synthetase, putative (Trypanosoma cruzi (strain CL Brener)); experiment: Trypanosoma cruzi tyrosyl tRNA synthetase (TcYRS) SOP; type: functional; settings: 30 µM
[11] = target: Chromo domain-containing protein 1 (Saccharomyces cerevisiae (strain ATCC 204508 / S288c) (Baker's yeast)) (UniProt P32657); experiment: ScCHD-1 Enzyme Inhibition Assay; type: functional; settings: 30 µM; further: in the data most compounds retested in dose-response had high values
Chain of Chromo domain-containing protein 1 (Saccharomyces cerevisiae (strain ATCC 204508 / S288c) (Baker's yeast)) (P32657 whole entry, the tested form may be a part): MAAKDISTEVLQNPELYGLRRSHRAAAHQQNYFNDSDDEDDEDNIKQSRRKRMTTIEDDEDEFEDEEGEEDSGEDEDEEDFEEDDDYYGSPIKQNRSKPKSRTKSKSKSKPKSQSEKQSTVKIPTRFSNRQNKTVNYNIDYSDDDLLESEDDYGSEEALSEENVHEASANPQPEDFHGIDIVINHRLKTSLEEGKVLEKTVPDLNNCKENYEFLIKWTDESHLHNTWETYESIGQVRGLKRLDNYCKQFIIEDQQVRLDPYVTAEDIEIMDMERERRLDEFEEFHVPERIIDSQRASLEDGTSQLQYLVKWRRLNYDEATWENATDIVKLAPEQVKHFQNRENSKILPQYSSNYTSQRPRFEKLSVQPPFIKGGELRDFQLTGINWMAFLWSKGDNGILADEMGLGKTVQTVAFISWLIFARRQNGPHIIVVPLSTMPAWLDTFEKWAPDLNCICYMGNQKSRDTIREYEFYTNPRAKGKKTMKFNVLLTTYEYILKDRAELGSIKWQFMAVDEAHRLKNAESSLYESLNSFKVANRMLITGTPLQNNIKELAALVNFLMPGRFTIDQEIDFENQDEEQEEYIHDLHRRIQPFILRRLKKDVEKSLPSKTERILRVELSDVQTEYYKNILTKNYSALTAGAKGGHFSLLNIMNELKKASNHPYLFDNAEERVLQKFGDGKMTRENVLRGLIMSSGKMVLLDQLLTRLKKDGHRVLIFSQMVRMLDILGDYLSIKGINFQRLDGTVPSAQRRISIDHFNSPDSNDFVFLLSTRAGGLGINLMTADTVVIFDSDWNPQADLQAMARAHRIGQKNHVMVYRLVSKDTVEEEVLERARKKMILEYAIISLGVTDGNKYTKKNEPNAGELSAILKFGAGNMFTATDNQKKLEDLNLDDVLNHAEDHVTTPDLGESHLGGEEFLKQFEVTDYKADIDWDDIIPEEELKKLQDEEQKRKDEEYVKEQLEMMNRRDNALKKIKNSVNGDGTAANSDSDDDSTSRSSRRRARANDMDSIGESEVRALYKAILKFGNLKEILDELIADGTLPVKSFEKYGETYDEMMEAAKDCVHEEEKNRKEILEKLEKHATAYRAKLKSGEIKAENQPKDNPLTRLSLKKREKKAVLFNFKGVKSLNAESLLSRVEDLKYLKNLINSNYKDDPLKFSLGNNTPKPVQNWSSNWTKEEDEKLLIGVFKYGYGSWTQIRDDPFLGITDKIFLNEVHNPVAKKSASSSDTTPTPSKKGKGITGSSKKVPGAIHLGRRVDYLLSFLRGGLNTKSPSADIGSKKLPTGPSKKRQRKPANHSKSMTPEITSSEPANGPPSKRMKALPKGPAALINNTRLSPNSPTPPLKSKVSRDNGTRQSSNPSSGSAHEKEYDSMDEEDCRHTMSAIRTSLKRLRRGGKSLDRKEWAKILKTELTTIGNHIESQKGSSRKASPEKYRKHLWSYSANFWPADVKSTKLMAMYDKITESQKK

Chain of Protein translocase subunit SecA (Escherichia coli (strain K12)) (P10408 whole entry): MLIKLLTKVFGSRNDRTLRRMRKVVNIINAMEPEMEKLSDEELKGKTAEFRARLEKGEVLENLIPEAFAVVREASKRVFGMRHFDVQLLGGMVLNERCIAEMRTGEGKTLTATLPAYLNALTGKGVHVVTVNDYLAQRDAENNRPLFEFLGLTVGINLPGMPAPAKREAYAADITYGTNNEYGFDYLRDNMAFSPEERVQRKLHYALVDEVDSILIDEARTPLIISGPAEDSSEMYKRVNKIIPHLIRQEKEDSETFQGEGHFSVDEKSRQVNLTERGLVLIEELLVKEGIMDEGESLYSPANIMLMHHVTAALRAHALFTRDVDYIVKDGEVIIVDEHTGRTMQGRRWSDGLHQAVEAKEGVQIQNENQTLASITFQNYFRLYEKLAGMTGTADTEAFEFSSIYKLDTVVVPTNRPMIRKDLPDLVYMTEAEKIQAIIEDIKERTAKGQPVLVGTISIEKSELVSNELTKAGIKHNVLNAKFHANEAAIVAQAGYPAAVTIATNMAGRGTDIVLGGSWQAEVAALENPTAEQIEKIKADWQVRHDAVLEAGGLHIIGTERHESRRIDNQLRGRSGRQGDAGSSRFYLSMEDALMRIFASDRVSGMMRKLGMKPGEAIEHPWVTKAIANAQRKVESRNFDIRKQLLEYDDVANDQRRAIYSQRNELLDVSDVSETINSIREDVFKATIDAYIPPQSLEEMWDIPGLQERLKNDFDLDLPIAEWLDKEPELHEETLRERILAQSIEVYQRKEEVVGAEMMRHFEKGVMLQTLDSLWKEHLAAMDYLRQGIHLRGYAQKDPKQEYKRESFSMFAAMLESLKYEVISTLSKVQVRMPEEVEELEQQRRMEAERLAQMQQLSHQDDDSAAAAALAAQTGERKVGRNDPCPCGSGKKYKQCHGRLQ

| SMILES | Percent Effect [1] [%] | Percent Effect [2] [%] | Percent Effect [3] [%] | Percent Effect [4] [%] | Percent Effect [5] [%] | Percent Effect [6] [%] | Percent Effect [7] [%] | Percent Effect [8] [%] | Percent Effect [9] [%] | Percent Effect [10] [%] | Percent Effect [11] [%] |
| --- | --- | --- | --- | --- | --- | --- | --- | --- | --- | --- | --- |
| CC(Cn1cncn1)NCc1nncn1C1CCCCC1 (configuration not stated) | -0.337 | 6.94 | -10.2 | 13.3 | 0.0972 | 12.4 | 14.4 | -15.2 | 8.42 | 15.4 | -5.04 |
| Cc1nc(CSCCC(=O)NCc2cccnc2N(C)C)cs1 | -0.871 | 20.2 | -1.17 | -7.06 | 5.38 | 4.56 | 7.45 | 5.3 | 6.4 | 24.1 | -7.54 |
| COc1cc(C2CC(=O)Oc3cc(C)[nH]c(=O)c32)ccc1OC(F)F (configuration not stated) | -2.55 | 17.3 | -1.47 | -4.76 | -5.3 | -6.16 | 19 | 7.6 | 3.17 | 12.8 | -13 |
| CCCc1noc(CCC(=O)NC(C)c2nnc3n2CCCCC3)n1 (configuration not stated) | -0.578 | 8.11 | -6.02 | 5.58 | -2.64 | 5.21 | 19.5 | 3.01 | 3.23 | 8.64 | -5.75 |
| Cc1nccn1CCC1CCCCN1Cc1ccncc1 (configuration not stated) | -5.73 | 8 | -13 | -0.0054 | -2.63 | 0.521 | 13.8 | 25.9 | 2.73 | 13.6 | -6.06 |
| CCn1c(=O)nc2n1C(=O)N(c1cccc(Cl)c1)C2 | -5.8 | 6.67 | -1.98 | -4.32 | -0.786 | 2.29 | 13.7 | -10.2 | 8.47 | 15.4 | -7.77 |
| CCOc1nnc(CN2CCC(N(C)Cc3noc(C)n3)C2)s1 (configuration not stated) | -0.236 | 13.2 | -4.92 | -14.9 | -9.06 | 5.04 | 12.4 | 11.4 | 7.39 | 6.17 | -8.06 |
| Cc1ccoc1C(=O)N1CCO[C@H]2[C@H](OCCN(C)C)CC[C@@H]21 | 0.717 | 5.33 | 0.186 | 15.6 | -2.7 | -56.5 | 5.98 | -12.8 | 2.08 | 10 | -3.32 |
| O=C(CCCOCc1ccccc1)N1CCCC1c1ccccn1 (configuration not stated) | -2.89 | 0 | -0.0464 | -0.638 | 2.55 | 7.99 | 5 | -30.4 | 0.493 | 3.8 | -2.69 |
| CCn1cnnc1C1CCN(C(=O)c2ccc(Cl)s2)CC1 | -3.49 | 17.7 | 1.65 | 2.56 | -0.661 | 2.66 | 5.98 | -19.1 | 4.43 | 11.4 | -3.04 |
| CN(Cc1ccsc1)C(=O)c1cccc(F)c1 | -5.35 | 20.8 | 1.32 | 3.27 | -2.06 | -1.07 | 5.74 | 9.71 | 3.88 | 19.5 | -9.1 |
| CCc1nccn1C1CCCN(C(=O)c2ccc(C(=O)NC)nc2)C1 (configuration not stated) | 1.89 | -2.6 | 1.32 | 2.31 | -2.81 | 4.63 | 1.86 | 18.1 | 1.94 | 0 | -4.59 |
| Cc1cc(C(=O)N2CC[C@H](OCC3CC3)[C@@H]2Cc2cccnc2)no1 | -2.54 | 0 | 0.886 | -3.88 | 0.772 | -36.4 | 4.79 | -3.71 | -1.04 | -2.5 | -5.62 |
| O=C(CCCc1cn[nH]c1)N1C[C@@H](CN2CCOCC2)[C@@H](CO)C1 | -5.38 | -5.48 | 0.507 | -3.16 | -2.74 | -2.27 | 4.08 | 5.26 | 0 | -5 | -2.89 |
| Cc1ccccc1CS(=O)(=O)CC(=O)NC1CCCCNC1=O (configuration not stated) | -5.33 | 18.2 | -2.46 | 11 | 4.87 | -4.98 | 8.62 | 11 | 4.85 | 21.9 | -8.24 |
| c1ccc(CCCN2CC(n3cccn3)C2)cc1 | 0.15 | 2.7 | -2.18 | -4.46 | 5.48 | -2.03 | 14.7 | 25.9 | 7.92 | 23.2 | -5.99 |
| Cc1nc(C)n(CC2CN(c3ccc(C#N)cn3)CCO2)n1 (configuration not stated) | -4.11 | 10.5 | -4.42 | 10.3 | 5.88 | 1.44 | 6.51 | -2.74 | 6.4 | 18.5 | -3.17 |
